Most compounds without a hit are left out; they make up all but 3.5% or so of the library.
Pf apPOL inh = Pf-apPOL inhibitors, biochemical, fluorescence; Plasmodium falciparum apicoplast DNA polymerase (apPOL); Recombinant Pf-apPOL, molecular beacon fluorescence, 1.5 h; inhibition, % at 10 µM; hit rate 0.25% among 210,000
mHTT CaM bind = mutant huntingtin-calmodulin interaction inhibitors – biochemical, AlphaScreen, primary screen; AlphaScreen His-mHTT/GST-CaM binding, luminescence; P42858; inhibition, % at 15 µM; hit rate 3.6% among 190,000;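 further: 0% = both proteins with DMSO and 100% = one protein alone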
Target sequence (P42858 whole entry, looked up, stated change not applied): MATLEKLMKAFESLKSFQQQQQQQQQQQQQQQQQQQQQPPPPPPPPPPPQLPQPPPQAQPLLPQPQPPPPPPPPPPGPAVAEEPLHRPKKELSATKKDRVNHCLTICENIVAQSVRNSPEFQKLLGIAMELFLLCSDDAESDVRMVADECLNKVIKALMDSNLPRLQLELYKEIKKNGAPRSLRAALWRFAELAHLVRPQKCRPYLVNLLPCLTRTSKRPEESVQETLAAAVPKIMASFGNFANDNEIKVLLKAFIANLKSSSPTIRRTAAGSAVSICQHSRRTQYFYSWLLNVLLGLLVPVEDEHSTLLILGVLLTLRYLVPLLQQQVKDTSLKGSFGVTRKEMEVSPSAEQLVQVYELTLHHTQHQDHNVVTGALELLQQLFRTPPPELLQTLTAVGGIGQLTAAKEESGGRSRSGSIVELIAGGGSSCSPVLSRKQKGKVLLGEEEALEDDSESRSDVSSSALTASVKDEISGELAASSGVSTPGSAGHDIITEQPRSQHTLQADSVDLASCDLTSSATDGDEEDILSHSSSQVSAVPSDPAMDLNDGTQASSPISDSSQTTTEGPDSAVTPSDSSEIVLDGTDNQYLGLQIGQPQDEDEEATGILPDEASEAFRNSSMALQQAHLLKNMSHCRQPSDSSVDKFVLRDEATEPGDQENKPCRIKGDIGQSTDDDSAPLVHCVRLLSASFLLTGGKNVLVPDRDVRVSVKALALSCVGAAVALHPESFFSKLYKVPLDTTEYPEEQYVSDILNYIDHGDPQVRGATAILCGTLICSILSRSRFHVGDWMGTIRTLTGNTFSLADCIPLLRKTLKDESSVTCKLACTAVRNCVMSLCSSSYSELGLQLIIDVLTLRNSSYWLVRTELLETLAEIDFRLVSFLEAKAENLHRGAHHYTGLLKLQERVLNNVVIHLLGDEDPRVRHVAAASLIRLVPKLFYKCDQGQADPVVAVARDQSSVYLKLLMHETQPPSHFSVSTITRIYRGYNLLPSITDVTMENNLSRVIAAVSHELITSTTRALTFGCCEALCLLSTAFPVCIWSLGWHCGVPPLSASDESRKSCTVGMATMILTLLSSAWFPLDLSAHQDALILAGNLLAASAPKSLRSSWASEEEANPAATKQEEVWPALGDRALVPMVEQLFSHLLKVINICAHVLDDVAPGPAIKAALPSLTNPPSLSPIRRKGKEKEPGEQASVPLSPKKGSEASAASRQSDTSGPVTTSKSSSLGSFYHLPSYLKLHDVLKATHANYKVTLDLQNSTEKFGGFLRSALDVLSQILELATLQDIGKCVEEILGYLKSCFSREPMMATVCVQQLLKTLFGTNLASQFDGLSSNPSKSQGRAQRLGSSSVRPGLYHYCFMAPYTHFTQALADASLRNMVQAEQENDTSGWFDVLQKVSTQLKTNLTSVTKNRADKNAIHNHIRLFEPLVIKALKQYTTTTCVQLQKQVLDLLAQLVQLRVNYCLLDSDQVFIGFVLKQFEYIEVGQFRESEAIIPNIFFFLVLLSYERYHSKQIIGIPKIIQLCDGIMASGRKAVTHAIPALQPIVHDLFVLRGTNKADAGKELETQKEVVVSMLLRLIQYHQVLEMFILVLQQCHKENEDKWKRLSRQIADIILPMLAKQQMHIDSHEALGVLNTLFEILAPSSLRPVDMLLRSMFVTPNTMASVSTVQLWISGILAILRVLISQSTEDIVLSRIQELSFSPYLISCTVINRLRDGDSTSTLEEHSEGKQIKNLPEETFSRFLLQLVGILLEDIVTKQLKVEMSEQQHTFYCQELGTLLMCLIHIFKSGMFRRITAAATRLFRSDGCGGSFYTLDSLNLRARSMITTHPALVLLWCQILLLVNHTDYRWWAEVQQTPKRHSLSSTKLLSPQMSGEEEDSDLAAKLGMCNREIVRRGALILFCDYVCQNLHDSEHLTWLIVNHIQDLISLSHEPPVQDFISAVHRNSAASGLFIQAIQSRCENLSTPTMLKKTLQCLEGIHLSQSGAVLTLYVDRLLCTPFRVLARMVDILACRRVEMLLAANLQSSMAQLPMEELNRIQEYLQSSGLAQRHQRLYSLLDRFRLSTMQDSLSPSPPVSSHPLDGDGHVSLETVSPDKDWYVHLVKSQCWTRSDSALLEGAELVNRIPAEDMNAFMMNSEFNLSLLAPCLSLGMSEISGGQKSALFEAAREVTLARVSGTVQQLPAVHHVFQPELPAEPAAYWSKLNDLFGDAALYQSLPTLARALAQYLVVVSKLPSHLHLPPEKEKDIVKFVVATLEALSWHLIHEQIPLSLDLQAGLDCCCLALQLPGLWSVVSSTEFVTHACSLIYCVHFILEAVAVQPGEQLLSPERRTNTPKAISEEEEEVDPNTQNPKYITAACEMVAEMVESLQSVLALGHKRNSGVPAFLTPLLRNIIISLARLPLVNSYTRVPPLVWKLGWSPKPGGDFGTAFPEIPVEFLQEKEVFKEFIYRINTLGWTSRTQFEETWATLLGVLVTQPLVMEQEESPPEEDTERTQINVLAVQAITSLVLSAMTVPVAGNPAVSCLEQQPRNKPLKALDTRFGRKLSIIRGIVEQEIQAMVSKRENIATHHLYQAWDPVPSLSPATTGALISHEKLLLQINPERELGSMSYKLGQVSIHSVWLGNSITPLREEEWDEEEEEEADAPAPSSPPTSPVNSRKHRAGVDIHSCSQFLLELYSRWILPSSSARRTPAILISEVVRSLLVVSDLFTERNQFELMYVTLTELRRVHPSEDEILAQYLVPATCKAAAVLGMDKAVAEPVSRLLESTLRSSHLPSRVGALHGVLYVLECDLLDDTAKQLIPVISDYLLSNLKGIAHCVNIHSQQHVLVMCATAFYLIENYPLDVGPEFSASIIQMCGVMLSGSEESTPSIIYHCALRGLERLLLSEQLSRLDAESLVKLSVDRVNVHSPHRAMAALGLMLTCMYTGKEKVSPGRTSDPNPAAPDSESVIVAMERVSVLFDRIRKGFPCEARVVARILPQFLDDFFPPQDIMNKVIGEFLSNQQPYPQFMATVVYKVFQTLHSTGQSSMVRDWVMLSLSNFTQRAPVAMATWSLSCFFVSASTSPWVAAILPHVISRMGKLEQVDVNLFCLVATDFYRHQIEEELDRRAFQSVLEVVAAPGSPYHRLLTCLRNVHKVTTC
Active calls of the source: *; i = inactive; x = no result given. No stated cut-off is given here; in the data, active means inhibition above about 50%; inactive means the rest.

SMILES	Pf apPOL inh	mHTT CaM bind
O=[N+]([O-])c1cc(C(F)(F)F)cc([N+](=O)[O-])c1Sc1nc2ccccc2[nH]1	2.7	99.0*
O=C(c1cccc(NS(=O)(=O)c2ccc(Cl)cc2)c1)N1CCC2(CC1)OCCO2	-6.5	0.0
COc1ccc(-n2nc3c(c2NC(=O)c2ccc(Br)cc2)CSC3)cc1	5.0	30.0
Cc1cccc(CS(=O)(=O)N2CC(c3nc(Cc4ccccc4)no3)C2)c1	-8.3	-12.9
c1ccc(-c2ccc3ccccc3n2)nc1	x	-1.2
COc1ncc(C(=O)N2CCN(c3cccc(Cl)c3)CC2)cn1	-0.7	0.0
CCCn1cc2c3c(cccc31)CN(C(=O)COc1ccc(F)cc1)CC2	-3.0	54.8*
CC(C(=O)Nc1cc(Cl)ccc1C#N)n1nc(-c2ccc(F)cc2)ccc1=O (stereo unspecified)	-5.5	-5.3
COc1ccc(OC)c(CNS(=O)(=O)c2ccc3[nH]c4c(c3c2)CCCCC4)c1	-3.6	85.3*
COc1ccc(Cl)cc1S(=O)(=O)NCC(c1cccn1C)N1CCCC1 (stereo unspecified)	-7.4	-1.7
O=C(c1ccc(OCC2CCCN2C(=O)c2ccc(F)cc2)cc1)N1CCCC1 (stereo unspecified)	46.3	2.5
CC1CCN(Cc2csc(N3CCN(C(=O)c4cccc(Cl)c4)CC3)n2)CC1	-4.2	5.2
CCc1onc(C)c1C1CCCN1Cc1ccccc1F (stereo unspecified)	7.5	-32.8
O=c1/c(=C/c2ccccc2)sc2nc(-c3cccs3)nn12	-11.6	4.0
Cc1nc2c(C(=O)NCCc3ccccc3)c[nH]n2c(=O)c1Cc1cccc(Cl)c1	-7.4	46.0
CC(=O)Nc1cc(NC(=O)c2cccs2)ccc1Cl	-2.5	0.7
COc1ccc(CCNC(=O)CCN2N=C(c3ccccc3)CCC2=O)cc1OC	-18.3	1.0
CC(C)c1cc(C(=O)N2CCCC2c2cc(C(C)C)on2)no1 (stereo unspecified)	-2.0	6.5
O=C1Nc2ccccc2C12Oc1ccccc1C1CC(c3ccc(Cl)cc3)=NN12 (stereo unspecified)	-3.9	100.0*
COc1cccc(-n2nc(C(=O)N3CCOCC3)c3ccccc3c2=O)c1	-1.5	0.0
Cc1ccc2c(c1)NC1(CCN(C(=O)c3ccccc3Br)CC1)c1cccn1-2	-5.0	89.0*
CN(C)c1ccc(CN2CCc3nc(N4CCN(c5ncccn5)CC4)ncc3C2)cc1	-3.1	99.9*
O=c1[nH]c(/C=C/c2ccc(Cl)cc2)nc2ccccc12	-2.1	-0.8
COc1ccc(C(=O)N2CCC(N(C)C)C(c3nc(-c4cccnc4)no3)C2)cn1 (stereo unspecified)	-2.5	0.2
Cc1cccc(NC(=O)Nc2nccn(-c3ccc(Br)cc3)c2=O)c1	-3.4	0.5
SMILES	Pf apPOL inh	mHTT CaM bind
COc1ccc(Br)c(C(=O)Nc2ccc3c(c2)C(=O)NCC3)c1	-10.8	-6.1
CNC(=O)N1CC(c2nc(-c3ccccc3)no2)C2(CCOCC2)C1 (stereo unspecified)	-1.0	-3.4
O=C(Nc1cccc2ccc(-n3ccnc3)nc12)c1ccsc1	-6.1	51.2*
O=C(Nc1ccc(N2CCCN(C(=O)C3CC3)CC2)cc1)c1c[nH]c2ccccc12	-4.4	24.1
COc1cc(C(=O)O/N=C2/C=C(C(C)C)C(=O)C=C2C)cc(OC)c1OC	-3.8	i
Cc1sc(NC(=O)c2ccco2)c(C(c2cccnc2)N2CCN(c3ccccn3)CC2)c1C (stereo unspecified)	-6.0	100.0*
O=C(CSCCc1nc(-c2ccc(Cl)cc2)cs1)NN=Cc1ccccc1	3.0	x
CC(C)C1C(=O)N(Cc2cn(CCC3OCCO3)nn2)CCS(=O)(=O)N1Cc1ccc(-c2cccc(N(C)C)c2)cc1 (stereo unspecified)	-0.7	67.7*
COc1cc(/C=C(\C#N)c2nc3ccc(C)cc3[nH]2)ccc1OCC#N	-4.5	70.3*
Cc1ccc(NC(=O)N2CCC3(CC2)Nc2cc(F)ccc2-n2cccc23)cc1F	-4.0	86.5*
O=C(NCCn1cnc(-c2ccc(F)cc2)cc1=O)c1cc(-c2ccco2)[nH]n1	11.9	38.5
CC1CCC(NC(=O)C2c3ccccc3C(=O)N2Cc2ccccc2Cl)CC1 (stereo unspecified)	-2.9	8.0
COCCNC(=O)C1CCN(Cc2cc3ccccc3n2Cc2ccccc2C)CC1	2.7	59.9*
CCOC(=O)C(C#N)=CN1CCCC1c1cccs1 (stereo unspecified)	-7.2	x
O=C(O)c1ccc(NCc2ccc3c(c2)OCO3)cc1	4.9	-3.0
C#CCSc1ccccc1C(=O)O	-3.5	-6.8
O=C1CC(CNS(=O)(=O)c2cccc(C(F)(F)F)c2)CN1c1ccc(Cl)cc1 (stereo unspecified)	-2.1	46.1
CN1OCC(S(=O)(=O)NCC2CC2)C1c1ccnc2ccccc12 (stereo unspecified)	-3.2	1.2
CC(=O)c1ccc(-c2c([C@H]3[C@@H]4C=CCC[C@@]4(C)C(=O)N3Cc3ccccc3)ccc3ccccc23)cc1	-5.0	100.6*
O=C(Nc1ccc(Nc2ccccc2)cc1)C1CC1c1ccccc1 (stereo unspecified)	-11.0	88.5*
COCCn1cc2c3c(cccc31)CN(C(=O)c1cccc(F)c1)CC2	-0.9	53.9*
CC(=O)N(C1=C(N2CCCC2)C(=O)c2ccccc2C1=O)c1cccc(Cl)c1	1.4	100.3*
O=C1CCC[C@H]2C[C@H](NCCc3ccncc3)CC[C@]23CCCN13	-8.4	77.0*
COc1ccc(NC(=O)N2CCc3[nH]cnc3C2c2ccccn2)cc1OC (stereo unspecified)	-7.0	90.9*
Cc1ccc(C(=O)NC2CCC(NC(=O)c3ccc(C)o3)CC2)o1 (stereo unspecified)	-2.6	-2.9
SMILES	Pf apPOL inh	mHTT CaM bind
COc1cc(Cl)cc(/C=C2\C(=O)NN(c3cccc(Cl)c3)C2=O)c1O	0.2	58.0*
COc1ccc(C2=NC3(CCN(C(C)C)CC3)NC(c3ccccc3O)C2)cc1 (stereo unspecified)	-5.1	6.9
Cc1ccc(S(=O)(=O)N2CCc3nc(NC(=O)c4cccnc4)sc3C2)cc1	-3.8	-0.6
Cc1nnc2ccc(-c3noc(-c4ccc(F)cc4)n3)cn12	-1.8	2.3
CC1CCN(C(=O)C2CCN(c3nc4ccc(-c5ccncc5)nc4s3)CC2)CC1	-7.7	41.7
O=C(Nc1nc(-c2nc3ccccc3s2)cs1)c1ccno1	5.1	-8.0
COc1ccc(C2CC(c3ccc(C)cc3C)=NN2C(=O)CN2CCOCC2)cc1 (stereo unspecified)	-5.5	62.6*
O=C1C(=CC=CC2=C(O)c3ccccc3S2(=O)=O)S(=O)(=O)c2ccccc21	x	57.0*
CCN(CC)S(=O)(=O)c1cccc(C(=O)Nc2cccc(C(=O)O)c2)c1	-4.6	-5.1
COc1ccccc1[C@@H]1C(c2cccc(Cl)c2)=NN(c2ccccc2)[C@H]1C(=O)N1CCOC1=O	-4.8	-109.3
Clc1ccc(CN2CCCN(Cc3ccc(Cl)cc3)C2c2cccnc2)cc1	1.8	x
Cc1cccc(Cn2ccnc2C(=O)N2CCN(C)CC2)c1	0.0	2.0
COc1cc(/C=C2\C(=O)Nc3ccc(Br)cc32)cc(OC)c1O	-88.9	100.0*
